Screening results deposited in PubChem by National Center for Advancing Translational Sciences (NCATS).
CHX counter – affects cycloheximide protein synthesis inhibition readout, counter-screen. cell reporter, cycloheximide protein synthesis inhibition counterscreen. max response, %. 300,000 tested, 12% active; in the data active = max response mostly above about 13%, no sharp cut-off; inactive = mostly below about 14%; note: read at 38.3 µM for the half of the compounds with a filed dose
Shiga inhibitor – blocks Shiga toxin action in Vero cells. Vero cells, Shiga toxin protein synthesis inhibition reporter. inhibition, % at 38.7 µM. 290,000 tested, 9.2% active; in the data active = inhibition mostly above about 28%, no sharp cut-off; inactive = mostly below about 43%
SARS PLP yeast – blocks SARS-CoV papain-like protease in a yeast assay; S. cerevisiae expressing SARS-CoV PLpro, growth rescue; Potency, µM (doses to about 32.9 µM), actives largely listed as activators; 330,000 tested, 0.19% active; AID 485353; note: nearly all actives have a fitted effect of over 55% in size
NS1 function inh – influenza NS1 inhibition; Potency, µM (top dose mostly 46.1 µM); 270,000 tested, 0.4% active; AID 2326; note: actives are rising curves; nearly all actives have a fitted effect of over 50% in size
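In this qHTS, NS1 from influenza A is expressed in budding yeast, where it slows growth. Cells are switched from glucose to 2% galactose medium (pH 6.0, -URA), treated with compound, and growth recovery is read at OD600.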
Of the large screens only hits and unclear results are named; the others gave an inactive call. In the library only some 12% were active in any assay of this set; here they are far more common. Unless noted, calls come from the whole dose curve.

CC(C)Oc1cccc(-c2cc(C(=O)NN3CCOCC3)c3ccccc3n2)c1	CHX counter 12.4
Cn1cc(CNC(=O)/C=C/c2ccc(Cl)cc2)cn1	none
COc1ccc(CNC(=O)c2nccnc2CO)cc1	none
COc1ccccc1N1CCN(C2CC(=O)N(c3ccc(Cl)cc3)C2=O)CC1 (stereo not drawn)	none (no result: Shiga inhibitor)
CCOc1cc(/C=C2/C(=N)N3C(=NC2=O)SN=C3S(C)(=O)=O)ccc1OS(=O)(=O)c1ccccc1	none
O=C(NCc1ccccc1Cl)NCc1ccccc1Cl	none
CC(C)[C@H](NC(=O)c1ccccc1)C(=O)OCC(=O)Nc1ccc2c(c1)OCCO2	none
N/C(=N\C(=S)Nc1ccccc1)c1ccccc1	CHX counter 40, Shiga inhibitor 99
CCOC(=O)c1c(C)[nH]c(N=Nc2ccc(C)cc2C)c1C	CHX counter 37, Shiga inhibitor 183
Nc1nc(NC(=O)c2ccco2)nn1-c1ccccc1	CHX counter 34.9, Shiga inhibitor 79.5
Cc1ccc(C(=O)COC(=O)c2ccco2)cc1C	CHX counter 49, Shiga inhibitor 88
Fc1ccc(-n2nnc(-c3ccnc4ccccc34)n2)cc1	CHX counter 40, Shiga inhibitor 44
CCOC(=O)c1ccc2[nH]c3c(c2c1)CCCCC3=O	CHX counter 15, Shiga inhibitor 50
NC(=O)COC(=O)c1ccccc1Nc1ccc(SC(F)F)cc1	CHX counter 14
CC(C)c1ccccc1NC(=O)COC(=O)c1cccnc1	none
CCc1ccc(Nc2n[n+](-c3ccccc3)c(-c3ccc(OCc4ccccc4)cc3)s2)cc1	CHX counter 19
O=c1sc2ccccc2n1CCOc1ccccc1	CHX counter 39, Shiga inhibitor 66
CC(=O)NCc1cn2c(C)csc2n1	SARS PLP yeast inconclusive
NC(=O)c1c(NC(=O)c2cccnc2)sc2c1CCCCC2	none (no result: Shiga inhibitor)
Cc1cc(S(=O)(=O)NCc2ccccc2)ccc1OCC(=O)NCc1ccncc1	CHX counter 48.6, Shiga inhibitor 80.2
CC(=O)Nc1ccc(NC=C(C#N)C#N)cc1	none
CCc1sc(C(=O)Nc2ccc(F)cc2C)cc1C	CHX counter 15.3, Shiga inhibitor 74.1
Cc1cc(Nc2ccccc2)nc(-c2ccccc2O)n1	CHX counter 34.9, Shiga inhibitor 106.8
Cc1ccccc1NC(=O)c1cnn(-c2ccccc2)c1C	CHX counter 42, Shiga inhibitor 75
Cc1ccc(OCCCC(=O)N2CCOCC2)cc1	none
c1ccc(-c2nnc(N3CCN(c4ccccn4)CC3)c3ccccc23)cc1	none
CCn1cc(C(=O)Nc2ccccc2C(=O)OC)c(=O)c2ccc(C)nc21	CHX counter 50.6, Shiga inhibitor 144.7
CC(/C=N/NC(=O)c1cccnc1)=C\c1ccccc1	CHX counter 49, Shiga inhibitor 84 (no result: NS1 function inh)
Cc1ccc2nc(SCC(=O)c3ccc4c(c3)OCO4)[nH]c2c1	none
C/C(=N\NC(=O)c1cc2ccccc2cc1O)c1ccc2c(c1)OCO2	none
O=C(NCc1cccs1)c1ccc2c(c1)OCCO2	CHX counter 37.3
CN(C)c1ccc(/C=C(/C#N)C(=O)NCc2ccccc2)o1	CHX counter 59
CC(O)c1nc2ccccc2n1Cc1nnc(-c2ccc(Cl)cc2)o1 (stereo not drawn)	CHX counter 21
Cc1nc(-c2ccc(Cl)cc2)sc1C1(C)CC(c2ccc([N+](=O)[O-])cc2)=NO1 (stereo not drawn)	none
COc1ccc(N2C(=O)c3ccccc3C2O)cc1 (stereo not drawn)	CHX counter 20 (no result: Shiga inhibitor)
Cc1csc(NC(=O)c2ccc(S(=O)(=O)N(C)c3ccccc3)cc2)n1	CHX counter 34, Shiga inhibitor 42
CC(C)OC(=O)CCCNc1ccc([N+](=O)[O-])cc1[N+](=O)[O-]	none
COc1ccc2oc(C(=O)OCC(=O)Nc3ccccc3)c(C)c2c1	CHX counter 29.1, Shiga inhibitor 34.7
COc1cccc(NC(=O)c2ccc3c(c2)OCCO3)c1	none
CC(=O)Oc1ccc(-c2csc(Nc3cccc(C)n3)n2)cc1	CHX counter 45, Shiga inhibitor 91
Cc1cccc(C(=O)Nc2ccc3c(c2)C(=O)NC3=O)c1	CHX counter 20.9
NC1=NC(=O)/C(=C/c2ccc(Br)cc2)S1	none (no result: Shiga inhibitor)
